In PubChem BioAssay AID1159580 (chemical genetic matrix, 2015):
“And” between values parts separate entries of the source, which are not always exact repeats. Equal entries are not always repeated. The campaign covered roughly 5,500 compounds. About 2,000 (36%) were called active. Not shown: some 18% with an inconclusive outcome. Cut-off read from the data, not from the text of the source: active = normalized growth mostly below about 0.91 (no sharp cut-off); inconclusive = no clear call, values can overlap the other calls; inactive = mostly above about 0.92. This is one part of the list.

Experiment: chemical genetic growth profiling, strain panel (AID 1159580);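 note: tested at 20 µM; growth read once vehicle control cultures reached saturation at 30 °C; 1 = growth at the plate median or of vehicle wells; lower values mean less growth of the strain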
Conditions: S. cerevisiae deletion strains, growth OD

Measured: normalized growth

COc1cc2cc[n+]3cc4c(OC)c(OC)ccc4cc3c2cc1OC
inactive: locus YAL013W, strain DEP1, active compounds read low 0.996 | locus YAL021C, strain ccr4, active compounds read low 0.99 | locus YAL026C, strain drs2, active compounds read low 0.97 | locus YAL030W, strain snc1, active compounds read low 0.965 | locus YBL061C, strain skt5, active compounds read low 0.971 | locus YBR009C, strain hhf1, active compounds read low 0.984 | locus YBR021W, strain FUR4, active compounds read low 1.03 | locus YBR023C, strain chs3, active compounds read low 0.977 | locus YBR171W, strain sec66, active compounds read low 0.975 | locus YBR229C, strain ROT2, active compounds read low 0.99 | locus YBR231C, strain swc5, active compounds read low 0.983 | locus YBR279W, strain paf1, active compounds read low 0.982 | locus YCL011C, strain gbp2, active compounds read low 0.963 | locus YCL016C, strain dcc1, active compounds read low 0.976 | locus YCL029C, strain bik1, active compounds read low 0.983 | locus YCL061C, strain MRC1, active compounds read low 0.987 | locus YCL069W, strain vba3, active compounds read low 0.981 | locus YCR088W, strain abp1, active compounds read low 0.982 | locus YDL005C, strain med2, active compounds read low 0.957 | locus YDL035C, strain GPR1, active compounds read low 0.975 | locus YDL040C, strain nat1, active compounds read low 0.985 | locus YDL074C, strain BRE1, active compounds read low 0.977 | locus YDL101C, strain DUN1, active compounds read low 0.98 | locus YDL134C, strain PPH21, active compounds read low 0.985 | locus YDL192W, strain arf1, active compounds read low 0.986 | locus YDR001C, strain nth1, active compounds read low 0.964 | locus YDR069C, strain doa4, active compounds read low 0.981 | locus YDR101C, strain arx1, active compounds read low 0.978 | locus YDR137W, strain rgp1, active compounds read low 0.977 | locus YDR150W, strain NUM1, active compounds read low 0.954 | locus YDR159W, strain sac3, active compounds read low 0.982 | locus YDR162C, strain NBP2, active compounds read low 0.99 | locus YDR195W, strain ref2 0.949 | locus YDR297W, strain sur2, active compounds read low 0.979 | locus YDR318W, strain mcm21, active compounds read low 0.969 | locus YDR334W, strain swr1, active compounds read low 0.944 | locus YDR335W, strain msn5, active compounds read low 0.98 | locus YDR388W, active compounds read low 0.989 | locus YDR392W, strain spt3, active compounds read low 0.927 | locus YDR502C, strain sam2, active compounds read low 0.98 | locus YEL003W, strain gim4, active compounds read low 0.974 | locus YEL037C, strain rad23, active compounds read low 0.967 | locus YEL061C, strain CIN8 (second series), active compounds read low 0.976 | locus YEL061C, strain CIN8, active compounds read low 0.996 | locus YER015W, strain faa2, active compounds read low 0.971 | locus YER016W, strain bim1, active compounds read low 0.974 | locus YER110C, active compounds read low 0.962 | locus YER111C, strain swi4, active compounds read low 0.972 | locus YER155C, strain BEM2 (second series), active compounds read low 0.976 | locus YER155C, strain BEM2, active compounds read low 1.01 | locus YER167W, strain BCK2, active compounds read low 0.978 | locus YFR010W, strain ubp6, active compounds read low 0.952 | locus YGL078C, strain dbp3, active compounds read low 0.979 | locus YGL086W, strain mad1, active compounds read low 0.975 | locus YGL167C, strain pmr1, active compounds read low 0.973 | locus YGL173C, strain kem1, active compounds read low 0.954 | locus YGL227W, strain vid30, active compounds read low 0.973 | locus YGL240W, strain doc1, active compounds read low 0.987 | locus YGL248W, strain PDE1, active compounds read low 0.99 | locus YGL253W, strain hxk2, active compounds read low 0.974 | locus YGR078C, strain PAC10, active compounds read low 0.986 | locus YGR135W, strain pre9, active compounds read low 1 | locus YGR229C, strain SMI1, active compounds read low 1.01 | locus YGR252W, strain gcn5, active compounds read low 0.93 | locus YHR013C, strain ard1, active compounds read low 0.945 | locus YHR027C, strain rpn1, active compounds read low 0.967 | locus YHR030C, strain SLT2, active compounds read low 0.982 and 1.02 | locus YHR079C, strain IRE1 (second series), active compounds read low 0.977 | locus YHR079C, strain IRE1, active compounds read low 1.04 | locus YHR094C, strain hxt1, active compounds read low 0.969 | locus YHR129C, strain ARP1, active compounds read low 0.945 | locus YHR142W, strain chs7, active compounds read low 0.932 | locus YHR200W, strain rpn10, active compounds read low 0.965 | locus YIL066C, strain RNR3, active compounds read low 0.974 | locus YIL073C, strain SPO22, active compounds read low 0.875 | locus YIL125W, strain kgd1, active compounds read low 0.965 | locus YIR030C, strain dcg1, active compounds read low 0.98 | locus YJL092W, strain hpr5, active compounds read low 0.978 | locus YJL095W, strain BCK1 (second series), active compounds read low 0.993 | locus YJL095W, strain BCK1, active compounds read low 0.994 and 0.984 | locus YJL115W, strain asf1, active compounds read low 0.936 | locus YJL129C, strain trk1, active compounds read low 0.94 | locus YJL134W, strain LCB3, active compounds read low 0.973 | locus YJL154C, strain vps35, active compounds read low 0.967 | locus YJL164C, strain tpk1, active compounds read low 1 | locus YJL166W, strain qcr8, active compounds read low 0.984 | locus YJL168C, strain set2, active compounds read low 0.98 | locus YJL187C, strain SWE1 (second series), active compounds read low 0.976 | locus YJL187C, strain SWE1, active compounds read low 0.988 | locus YJR043C, strain POL32, active compounds read low 0.96 | locus YJR066W, strain TOR1, active compounds read low 0.976
